# Source: PubChem BioAssay (National Center for Advancing Translational Sciences (NCATS))
# Compounds with a hit are over-represented: about 19% of the library has one in this group of screens.
# IL1B secr inh = qHTS for Inhibitors of Inflammasome Signaling: IL-1-beta AlphaLISA Primary Screen; THP-1 LPS/ATP IL-1B secretion, AlphaLISA, 16 h; stronger effect = lower value; hit rate 4.7% among 360,000; activity change, % at 57.5 µM; in the data active means activity change below about -50%; inconclusive means mostly about -30% to -49%
#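 THP-1 cells pretreated 1 hr with compounds (up to 57.5 uM final), then stimulated with LPS (250 ng/mL final) plus ATP (1.25 mM final); secreted IL-1B measured by AlphaLISA after 16 hr, decreased signal indicating inhibition.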
# TDP1 cell noCPT = qHTS for Inhibitors of human tyrosyl-DNA phosphodiesterase 1 (TDP1): qHTS in cells in absence of CPT; DT40 Tdp1-/- hTDP1 cells, no CPT, ATP luminescence, 48 h; Potency, µM (highest dose often 46.2 µM), for inactives: top-dose activity change, negative = growth inhibition, most hits filed as inhibitors; hit rate 15% among 420,000; AID 686978, 2013; further: potency means the concentration at half of the fitted maximal effect; nearly all actives have a fitted effect of over 55% in size
#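 Cells were dispensed at 400 per well, compounds added by pin tool, plates incubated ≥48 hr at 37 °C, then CellTiter-Glo added for 30 min at room temperature before luminescence reading. Line: DT40 Tdp1-/- complemented with hTDP1; camptothecin omitted.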
# HT1080 IDH1KD tx = qHTS for induction of synthetic lethality in tumor cells producing 2HG: qHTS for the HT-1080-IDH1KD cell line | Potency, µM (highest dose often 46.1 µM), inactives show top-dose activity, negative = toxicity, hits mostly cytotoxic | HT-1080 IDH1 knockdown viability, ATP luminescence, 48 h | hit rate 2% among 360,000;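 further: potency means the concentration at half of the fitted maximal effect; 0% = DMSO wells and -100% = cell-free medium wells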
#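 Luminescent ATP read-out (CellTiter-Glo, 10 min at room temperature) after 48 h compound exposure at 37 °C gave viability of IDH1-knockdown HT-1080 cells. Activity was normalised to DMSO and cell-free wells, then fitted as concentration-response curves.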
# ELG1 repair inh = qHTS screen for small molecules that inhibit ELG1-dependent DNA repair in human embryonic kidney (HEK293T) cells expressing luciferase-tagged ELG1 | HEK293T ELG1-luciferase reporter, luminescence, 16 h; DNA damage induced by 5-fluorouridine | Potency, µM (doses to about 46.1 µM), without a hit: at the top dose activity change, negative = inhibition, most hits filed as inhibitors | hit rate 2.3% among 330,000; further: potency means the concentration at half of the fitted maximal effect; nearly all actives have a fitted effect of over 55% in size
#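 HEK293T cells expressing luciferase-tagged ELG1 (2,000/well) received 5-Fluorouridine plus compound or DMSO for 16 hr at 37 °C. Luciferase was read by ONE-Glo luminescence after 30 min at room temperature.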
# HT1080NT lethal = qHTS for induction of synthetic lethality in tumor cells producing 2HG: qHTS for the HT-1080-NT fibrosarcoma cell line | HT-1080-NT fibrosarcoma viability, CellTiter-Glo ATP luminescence, 48 h | Potency, µM (top dose mostly 46.1 µM), for inactives: top-dose activity, negative = less viability, hits mostly cytotoxic | hit rate 1.6% among 360,000 | AID 686970, 2013;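 further: NT is the 2HG producing partner of a matched IDH1 knockdown line; potency means the concentration at half of the fitted maximal effect; 0% = DMSO-treated cells and -100% = media-only wells without cells; nearly all actives have a fitted effect of over 55% in size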
#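 Fibrosarcoma NT cells, 750 per well in 5% FBS RPMI, were exposed to compound for 48 hours. Viability: CellTiter-Glo luminescence.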
# DT40 TDP1 CPT = qHTS for Inhibitors of human tyrosyl-DNA phosphodiesterase 1 (TDP1): qHTS in cells in presence of CPT; Potency, µM (highest dose often 46.2 µM), inactives show at the top dose activity change, negative = growth inhibition, hits mostly inhibitors; hit rate 12% among 420,000; chicken DT40 Tdp1-/-;hTDP1 cells + 20 nM CPT, ATP luminescence, 48 h; further: potency means the concentration at half of the fitted maximal effect; nearly all actives have a fitted effect of over 55% in size
#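 Cell growth measured by CellTiter-Glo luminescence after a minimum 48 h, 37 C compound exposure with 20 nM CPT in Tdp1-knockout DT40 cells stably expressing hTDP1, seeded 400/well; qHTS titration format.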
# An asterisk follows results filed as active; ? = inconclusive; · = not tested or not shown. Unless noted, the call rests on the fitted dose curve; in most records, active means well fitted curve in the direction sought with a large enough effect; inconclusive means small, poorly fitted or top-dose-only effect, or another doubt; inactive means no such curve, though single readings can be large; an effect the other way counts as inactive or inconclusive. Unless noted, on the % scale 0 is the no-effect control and ±100 the full control effect.
SMILES,IL1B secr inh,TDP1 cell noCPT,HT1080 IDH1KD tx,ELG1 repair inh,HT1080NT lethal,DT40 TDP1 CPT
COCCCNC(=O)c1cc2c(=O)n3cccc(C)c3nc2n(C(C)C)c1=N,-69*,?,-6%,3%,0%,-17%
CCOc1ccc(C2CC(=O)NC3=C2C(=O)CCC3)cc1 (configuration not stated),-16,9%,6%,?,8%,0%
CC(C)N=C(NS(=O)(=O)c1ccccc1)C(Cl)(Cl)Cl,-96*,2.9µM*,7.3µM*,5.2µM*,7.3µM*,2.9µM*
COCCNC(=O)c1ccc(CSCc2cccc(Cl)c2)o1,-11,?,6%,0%,-1%,?
COc1cc(NC(=O)Nc2cccc(Cl)c2)c(OC)cc1NC(=O)CN1CCCCC1,-29,?,21µM*,-14%,?,16µM*
COC(=O)NC(NC(=S)Nc1ccc([N+](=O)[O-])cc1)C(Cl)(Cl)Cl (configuration not stated),-6,7.3µM*,-6%,?,-10%,7.3µM*
CSc1ncccc1C(=O)N1CCC(C)(C(=O)O)C1 (configuration not stated),-8,-6%,12%,·,0%,1%
COc1cc(C2CC(=O)Oc3cc4c(cc32)OCO4)cc(OC)c1OC (configuration not stated),15,-7%,-1%,?,-3%,-22%
CN(CC(=O)Nc1cccc(Cl)c1)S(=O)(=O)/C=C/c1ccccc1,?,?,-7%,·,-27%,-28%
Cc1ccc(C(=O)NNC(=O)CSc2nnc3c(n2)[nH]c2ccc(C)cc23)cc1,31,18µM*,18%,27%,-1%,?
CCCCOC(=O)c1ccc(NC(=O)c2cc(-c3ccccc3)on2)cc1,·,-21%,·,·,·,-28%
COCCn1c(C)cc(O)c(C(c2ccc(OC)cc2)N2CCCCC2)c1=O (configuration not stated),·,-6%,·,·,·,-4%
c1nc(SSc2ncc3n[nH]nc3n2)nc2n[nH]nc12,·,-21%,·,·,·,4%
Cc1ccc(OCC(=O)NC2CC(C)(C)NC(C)(C)C2)c(C)c1,-5,0%,-3%,0%,-4%,-4%
C=C(C)C1CCC(C)=C1COC(=O)Nc1ccccc1 (configuration not stated),-62*,?,3%,-4%,14%,?
COc1cccc(/C=N/NC(=O)c2nc(-c3ccccc3)cc(-c3ccccc3)n2)c1O,11,9.2µM*,?,?,?,12µM*
COc1ccccc1-c1c(C(F)(F)F)oc2cc(OC(=O)c3ccccc3[N+](=O)[O-])ccc2c1=O,-7,26µM*,-1%,16%,-1%,?
Cc1ccc(NC(=O)CN(C)S(=O)(=O)c2ccc3nc(C)sc3c2)c(C)c1,·,-17%,·,·,·,-6%
CC(=O)NC1=NN(C(C)=O)C(C)(c2ccc(Br)cc2)S1 (configuration not stated),45,?,18µM*,-6%,?,-20%
